An excerpt weighted towards active compounds, which were near 22% of everything screened.
CYP2C9 activ: increases human cytochrome P450 2C9 activity | P11712 | recombinant CYP2C9, luciferin-H conversion, luminescence; stronger effect = higher value; factor 1 = untreated enzyme, 0 = blocked | activation factor at 5 µM | 96,000 tested, 1.4% active;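 active means activation factor of 2 or more for CYP2C9 at a 5 µM dose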;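 further: 0 = sulfaphenazole-blocked wells and 1 = vehicle-only wells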
Target sequence (P11712 whole entry, looked up): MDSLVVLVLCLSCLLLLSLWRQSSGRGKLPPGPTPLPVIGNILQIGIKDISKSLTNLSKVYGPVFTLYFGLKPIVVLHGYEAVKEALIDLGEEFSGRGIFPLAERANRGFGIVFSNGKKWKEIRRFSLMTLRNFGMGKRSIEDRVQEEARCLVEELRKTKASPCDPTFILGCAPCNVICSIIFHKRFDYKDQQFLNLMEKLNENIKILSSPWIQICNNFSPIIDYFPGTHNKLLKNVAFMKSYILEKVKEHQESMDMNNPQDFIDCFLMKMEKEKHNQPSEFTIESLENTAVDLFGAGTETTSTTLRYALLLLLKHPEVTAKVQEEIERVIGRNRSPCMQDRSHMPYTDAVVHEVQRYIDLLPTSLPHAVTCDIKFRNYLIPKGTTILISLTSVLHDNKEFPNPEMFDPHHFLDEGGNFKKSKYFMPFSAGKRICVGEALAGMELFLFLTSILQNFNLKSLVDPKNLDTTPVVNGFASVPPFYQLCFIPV
CYP2C9 inhib: blocks human cytochrome P450 2C9; P11712; CYP2C9 Supersomes, luciferin-H conversion, luminescence; inhibition, % at 5 µM; 96,000 tested, 20% active;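 active means blocking of liver enzyme CYP2C9 beyond about 50% at 5 µM, limit read from the data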
Measles CPE: protection of cells from measles virus; protection (pct of control), % at 4 µM; AID 841; 140,000 tested, 1.5% active; Measles virus-infected cells, CPE protection, absorbance; in the data active means protection mostly above about 24%, no sharp cut-off; inactive means mostly below about 26%
CYP2C19 inh: human CYP2C19 inhibition. inhibition, % at 5 µM. CYP2C19 Supersomes, luciferin-H EGE luminescence, 30 min. 96,000 tested, 21% active. P33261;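 active means CYP2C19 inhibition above a set limit at 5 µM in the primary screen, cut at about 50% in these data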;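 further: plate controls were negative control wells for no effect and 2.5 mM tranylcypromine positive control for full effect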
CYP2C19 activ: activators of human cytochrome P450 2C19; recombinant CYP2C19, luciferin-H EGE luminescence; stronger effect = higher value; 0 = fully inhibited enzyme, 1 = untreated enzyme; 96,000 tested, under 10 active; activation factor at 5 µM;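 active means activation factor of at least 2 at 5 µM in the primary screen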;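 further: 0 = wells with 2.5 mM tranylcypromine and 1 = vehicle-only wells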
Starred values were filed as active, the others as inactive; i = inactive; . = no result given.

SMILES | CYP2C9 activ | CYP2C9 inhib | Measles CPE | CYP2C19 inh | CYP2C19 activ
COC(=O)c1ccc2nc(C(F)(F)F)[nH]c2c1 | 0.6 | 45 | 14 | 34 | 0.7
CCOC(=O)/C(C#N)=c1/s/c(=C2\C=Cc3ccccc3N2CC)c(=O)n1CC | 0.6 | 42 | 5 | 58* | 0.4
CCCn1nc2cc(C(=O)NCCc3cccs3)ccc2c1OCC | 0.7 | 34 | 20 | 54* | 0.5
CCCCCCCCNC(=O)c1cccnc1SCC(=O)Nc1ccccc1OC | . | . | 2 | . | .
C[C@@H]1C[C@H]2[C@@H]3CCC4=CC(=O)C=C[C@]4(C)[C@@]3(F)[C@@H](O)C[C@]2(C)[C@H]1C(=O)CO | . | . | 10 | . | .
O=C1CN(CC(=O)NC(=O)NCc2ccccc2)CCN1 | . | . | 10 | . | .
Cc1ccc(S(=O)(=O)N2CCCC2C(=O)NC2CCCCC2)cc1 (configuration not stated) | 0.7 | 30 | 23 | 77* | 0.2
Cc1ccc2oc(-c3ccc(C)c(NC(=S)NC(=O)c4cccs4)c3)nc2c1 | . | . | 59* | . | .
Cc1cc(C)c(C)c(/C=C(/C#N)C(N)=S)c1C | 0.4 | 65* | 4 | 24 | 0.8
CC(C)(NC(=O)N1CCCC1)c1cccc(C(C)(C)NC(=O)N2CCCC2)c1 | 0.8 | 20 | 5 | -6 | 1.1
CC(CC(=O)O)CC(=O)Nc1ccccc1C(=O)O (configuration not stated) | 1.2 | -18 | 6 | -18 | 1.2
CC(=O)NC(=O)NC1OC(=O)C(Cl)=C1Cl (configuration not stated) | 1.2 | -25 | 16 | -24 | 1.2
CCN1c2cccc3cccc(c23)S1(=O)=O | 6.2* | i | 18 | 78* | 0.2
Cc1ccc(S(=O)(=O)CC(=O)c2ccc(C)c([N+](=O)[O-])c2)cc1 | 2* | -105 | 4 | -7 | 1.1
Cc1nc(NCC2CCCO2)c2nnn(Cc3ccccc3Cl)c2n1 (configuration not stated) | 2.2* | -117 | 12 | 56* | 0.4
C=CCn1c(SCC(=O)Nc2cc(C)cc(C)c2)nnc1-c1cnccn1 | 1 | -3 | . | 4 | 1
CCOc1ccc(-c2nnc3sc(COc4ccccc4)nn23)cc1 | 1.1 | -10 | 25 | 17 | 0.8
COc1cccc(CN(CC2CCCO2)S(=O)(=O)c2ccc(S(=O)(=O)N(C)C)cc2)c1 (configuration not stated) | 0.5 | 46 | 13 | 26 | 0.7
O=C(O)CSc1nnc(-c2ccncc2)n1C1CCCCC1 | 1.2 | -18 | 4 | -3 | 1
COc1cccc(OC)c1C(=O)NNC(=O)c1cccc(COc2ccc3c(c2)CCC3)c1 | 0.7 | 28 | . | 57* | 0.4
Fc1ccc(Cn2nnnc2C(c2ccc(Cl)cc2)N2CCSCC2)cc1 (configuration not stated) | 0.3 | 69* | 11 | 94* | 0.1
C=CCOC(=O)C1=C(C)NC(SCC(=O)NC(=O)OCC)=C(C#N)C1c1cccnc1 (configuration not stated) | 0.1 | 92* | 17 | 87* | 0.1
CCOC(=O)C1CCCN(C(=O)c2ccc(CS(=O)(=O)Cc3ccccc3C)o2)C1 (configuration not stated) | 0.6 | 37 | 11 | 31 | 0.7
Cc1cc2c(cc1C)C(c1cccc([N+](=O)[O-])c1)CC(=O)N2 (configuration not stated) | . | . | 13 | . | .
O=S(=O)(Nc1ccc2c3c(cccc13)CC2)c1ccc(F)cc1 | 1.1 | -10 | 3 | 70* | 0.3
SMILES | CYP2C9 activ | CYP2C9 inhib | Measles CPE | CYP2C19 inh | CYP2C19 activ
O=C(c1cccs1)N1CCN(c2ncccn2)CC1 | 0.8 | 23 | 18 | 33 | 0.7
O=C(OCc1nnc(-c2ccc(Cl)cc2)o1)c1ccncc1 | 0.3 | 67* | 16 | 65* | 0.3
CC1CCCCN1C(=S)NCCc1ccccc1 (configuration not stated) | 0.7 | 27 | 6 | 96* | 0
COc1nc(Oc2ccc(=O)[nH]n2)nc(N2CCOCC2)n1 | 1.1 | -11 | 44* | -10 | 1.1
N#Cc1c2n(c3c(=O)n(Cc4ccc(Cl)cc4)cnc13)CCCCC2 | 0 | 100* | 31 | 99* | 0
CCC(CO)NCc1ccc2c(c1)n(C)c(=O)n2C (configuration not stated) | 1.1 | -11 | 11 | -11 | 1.1
O=C(COn1nnc2ccc(C(F)(F)F)cc21)Nc1c(Cl)cccc1Cl | . | . | 4 | . | .
CCC(Sc1ncccc1C(=O)OC(C)C)C(=O)NCc1ccco1 (configuration not stated) | 0.5 | 50 | 16 | 55* | 0.5
Cc1ccccc1NC(=S)NCc1ccc2c(c1)OCO2 | 0.8 | 25 | 9 | 90* | 0.1
COC(=O)COc1ccc(S(=O)(=O)NCCC2=CCCCC2)cc1C | 0.9 | 8 | 11 | 99* | 0
Cc1sc(NC(=O)CN(Cc2ccc(F)cc2)C(=O)C(C)C)c(C(N)=O)c1C | 0.7 | 26 | 28 | 51* | 0.5
CCOC(=O)CCc1c(C)c2ccc(OCc3nn[nH]n3)cc2oc1=O | 0.3 | 71* | 3 | 38 | 0.6
Cc1ccc(OCCn2c(=O)sc3ccccc32)cc1 | . | . | 5 | . | .
O=C(CC(C(=O)N1CCc2ccccc21)n1ccnc1)NCC1CCCO1 (configuration not stated) | 0.3 | 65* | 3 | 35 | 0.6
Cc1ccc(C(=O)COC(=O)CCC(=O)Nc2cccc(Cl)c2)cc1[N+](=O)[O-] | 1 | -3 | 4 | 18 | 0.8
CCCn1c(N)c(N2CCCCC2)c(=O)n(CC(=O)Nc2ccccc2C)c1=O | 0.5 | 53* | 14 | 38 | 0.6
C=CCOC(=O)C1=C(C)OC(N)=C(C#N)C1c1ccc2c(c1)OCO2 (configuration not stated) | 0 | 98* | 11 | 100* | 0
Cn1c(=O)c2c(nc(N/N=C/c3ccc(OC(=O)c4ccco4)cc3)n2Cc2ccccc2)n(C)c1=O | . | . | 8 | . | .
O=C(Nc1nnc(-c2ccccc2)s1)c1cc(S(=O)(=O)N2CCOCC2)c(Cl)cc1Cl | 1 | 4 | 2 | 1 | 1
Nc1nnc(CSCc2ccc(F)cc2)s1 | 1 | -1 | 10 | 48 | 0.5
O=C(CNC(=O)C1CCCCC1)Nc1ccc(Cl)cc1 | 0.7 | 25 | 0 | 43 | 0.6
CCOC(=O)c1cnc(-n2nc(C)cc2C)nc1NCc1ccccc1 | 0.3 | 68* | 6 | 37 | 0.6
CCCCn1nc(C(=O)O)ccc1=O | 0.9 | 9 | 17 | 8 | 0.9
COc1cc(C)c(NC(=S)Nc2ccc(Cl)c(Cl)c2)cc1OC | . | . | 13 | . | .
CCOc1ccc(C(=O)NC(=S)N(Cc2ccccc2)Cc2ccccc2)cc1 | 0.5 | 53* | 17 | 29 | 0.7
COc1ccc2c(Cl)c(C(=O)NCCCn3ccnc3)sc2c1 | 0.1 | 91* | 2 | 98* | 0
COc1ccc(-n2c(SCC(=O)N3CCc4ccccc43)nnc2-c2c[nH]c3ccccc23)cc1 | . | . | 14 | . | .
CCOc1ccc(N2C(=O)CC(n3ccc(C)n3)C2=O)cc1 (configuration not stated) | . | . | 21 | . | .
CCOC(=O)CCc1c(C)c2ccc(OCC)c(C)c2oc1=O | 0.9 | 14 | 6 | 25 | 0.7
